# In PubChem BioAssay AID540313 (Sanford-Burnham Center for Chemical Genomics, 2011):
# Hit rate of the full screen: of about 2,500 compounds, fewer than 10 were called active.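 How the source made its calls: active means inhibition of at least 30% at 20 µM; inactive means the rest.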 The list is a sample of the results.
# Experiment: colorimetric readout interference by compounds, confirmation, artefact control for Scp-1 inhibitor project, biochemical, single concentration (AID 540313);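 further: compounds added after enzyme reaction finished so only phosphate colour detection is probed; plate controls were DMSO wells with completed Scp-1 reaction for no effect and substrate wells lacking enzyme for full effect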
# Settings: Colorimetric interference counterscreen, malachite green absorbance 630 nm; at 20 µM; stronger effect = higher value
row,Structure (SMILES),apparent inhibition (interference)
1,O=c1c2cc(-c3ccccc3)sc2nc2n1N=C(c1cccs1)CS2,-15.6% (inactive)
2,O=C(c1ccc(CS(=O)(=O)c2ccccc2)o1)N1CCN(c2ccccc2)CC1,-14.5% (inactive)
3,Cc1ccc(C(=O)NNC(=O)c2cc3cc4ccccc4nc3s2)cc1,-12.3% (inactive)
4,N#CC1=C(SCc2ccccc2)NC(=O)C(C#N)C12CCCC2 (stereo not drawn),-3.5% (inactive)
5,COc1cccc2sc(N(CCCN(C)C)C(=O)C(c3ccccc3)c3ccccc3)nc12,-9.56% (inactive)
6,CN(c1ccccc1)S(=O)(=O)c1ccc(Cl)c(C(=O)OCC(=O)NCc2ccco2)c1,-22.8% (inactive)
7,Nn1cnnc1N/N=C/c1cc([N+](=O)[O-])c(Cl)cc1Cl,2.55% (inactive)
8,O=C(COC(=O)/C=C/c1ccc(Br)o1)Nc1cccc(S(=O)(=O)N2CCOCC2)c1,-18.6% (inactive)
9,Cc1nnc(SCC(=O)Nc2ccc(S(=O)(=O)Nc3ccc(Cl)nn3)cc2)s1,-18.9% (inactive)
10,O=C(COC(=O)CCC(=O)c1cccs1)NCc1ccco1,-8.73% (inactive)
11,COCCCNc1nc2ccccc2nc1NS(=O)(=O)c1ccc(F)cc1,-12.6% (inactive)
12,O=S(=O)(Nc1ccccc1Cl)c1cccc2nsnc12,-11.2% (inactive)
13,CC(NC(=O)CC1SC(N)=NC1=O)c1ccccc1 (stereo not drawn),-25.2% (inactive)
14,O=C(O)c1ccc(N/N=C/c2ccc3ncccc3c2)cc1,-19.2% (inactive)
15,ON=C1/C(=N\O)CC2(C/C1=N/O)OCCO2,-6.8% (inactive)
16,O=C(Nc1cc(S(=O)(=O)N2CCCCC2)ccc1Cl)C1COc2ccccc2O1 (stereo not drawn),-8.46% (inactive)
17,Cc1nn(-c2cc(Cl)ccc2N)c(=O)c2ccccc12,-5.43% (inactive)
18,Cc1ccc(CN2CCN(c3ccccc3Cl)CC2)o1,-14.5% (inactive)
19,CN(CC(=O)Nc1cccc(F)c1)C(=O)C1CC(=O)N(CCc2ccccc2)C1 (stereo not drawn),-6.79% (inactive)
20,COc1ccc(NC(=O)N(C)C[C@H]2Oc3ccc(NC(=O)C4CC4)cc3C(=O)N([C@H](C)CO)C[C@@H]2C)cc1,-15.3% (inactive)
21,COc1ccc(Cl)cc1C=CC=NNC(=O)c1ccncc1,-8.46% (inactive)
22,Cc1ccc(S(=O)(=O)Nc2ccc3c(c2)C(=O)N([C@H](C)CO)C[C@@H](C)[C@@H](CN(C)C(=O)Nc2cccc4ccccc24)O3)cc1,-13.6% (inactive)

row,Structure (SMILES),apparent inhibition (interference)
1,C=C1c2cccc(OC)c2O[C@H](C(=O)OCC)[C@@H]1CCCCCC,-7.63% (inactive)
2,COc1cccc(CNS(=O)(=O)c2csc(C(N)=O)c2)c1,-12.8% (inactive)
3,O=C(Nc1cccc(F)c1)[C@@H]1CCCN1,-5.98% (inactive)
4,O=C(c1ccc2c(c1)OCO2)N1CCNc2ccccc2C1,-25.4% (inactive)
5,C[C@H](CO)N1C[C@H](C)[C@H](CN(C)C(=O)Nc2ccc(C(F)(F)F)cc2)Oc2c(NC(=O)c3ccncc3)cccc2C1=O,-21.4% (inactive)
6,Cc1ccccc1NC(=O)CN1C(=O)N/C(=C\c2cccn2-c2cccc(C(=O)O)c2)C1=O,6.13% (inactive)
7,N#Cc1c(-c2cccs2)nc(SCC(=O)c2ccc(Br)cc2)[nH]c1=O,-20.8% (inactive)
8,O=C(NNC(=O)c1ccc2ccccc2c1)c1ccc(Cl)cc1,-9.26% (inactive)
9,N#Cc1ccc(C(=O)Nc2cccc3cccnc23)c(F)c1,-4.88% (inactive)
10,Cc1ccc(S(=O)(=O)Nc2nc(C)cc(-n3nc(C)cc3C)n2)cc1,-5.43% (inactive)
11,O=C(CN1CCN(S(=O)(=O)/C=C/c2ccccc2)CC1)NC(=O)NCc1ccco1,-17.5% (inactive)
12,Cc1ccc(Cc2nnc(SCC(=O)Nc3ccc(C)cc3C)[nH]c2=O)cc1,-12.9% (inactive)
13,O=C(Cn1cc(/C=N/NC(=O)c2cccc(C(F)(F)F)c2)c2ccccc21)Nc1ccc(F)cc1,-10.9% (inactive)
14,CC1=NNC(=O)C1CCC(=O)N/N=C\c1cccc(Cl)c1 (stereo not drawn),-21.4% (inactive)
15,CCCc1nc(-c2cc3cc(C)ccc3[nH]c2=O)no1,-14% (inactive)
16,COc1cccc(NC(C)=[N+](C)CCNS(=O)(=O)c2ccc(Cl)cc2)c1,-6.24% (inactive)
17,Cc1ccc(N=Cc2c(O)n(-c3nccs3)c(=O)c3ccccc23)c(C)c1,-22.5% (inactive)
18,O=C(CN1CCN(c2ccc(Cl)cc2)CC1)c1ccccc1,-14.5% (inactive)
19,O=C(Cn1nnc(-c2ccc3c(c2)OCO3)n1)NCc1ccco1,-12% (inactive)
20,Cc1cc(/C=C2\SC(=O)N(C)C2=O)c(C)n1-c1cccc(C(=O)O)c1,-18.6% (inactive)
21,Cc1c(CCC(=O)O)c(=O)oc2c(C)c(OCc3ccccc3Cl)ccc12,-5.7% (inactive)
22,COc1ccc2[nH]c3c(C)c4cc[n+](C)cc4c(C)c3c2c1,-5.15% (inactive)

row,Structure (SMILES),apparent inhibition (interference)
1,NC(=O)NC(=O)CSc1nc2cc([N+](=O)[O-])ccc2n1-c1cccc(C(F)(F)F)c1,-5.7% (inactive)
2,CCOc1ccccc1/C=c1\sc2nc(-c3ccco3)nn2c1=O,-22.1% (inactive)
3,Cc1ccc(/C=C/C(=O)Nc2ccc([N+](=O)[O-])c(NC(=O)/C=C/c3ccc(C)o3)c2)o1,2.53% (inactive)
4,COc1ccc(OC)c(NC(=O)CSc2nc(-c3ccccc3)cc(=O)[nH]2)c1,-14.8% (inactive)
5,COc1ccc(OCC(=O)NNC(=O)c2ccc(-c3ccccc3)cc2)cc1,-11.5% (inactive)
6,Cc1c([N+](=O)[O-])c(N)nn1C,2.28% (inactive)
7,O=C1NN(c2ccccc2)C(=O)/C1=C/c1ccc(-c2cccc(C(=O)O)c2)o1,0.06% (inactive)
8,COc1ccc(/C=C/C(=O)OCC(=O)NC2CCCCCC2)cc1OC,5.86% (inactive)
9,Cc1ccc(CCCOC(=O)C[N+]2(C)CCCC2)cc1,-20% (inactive)
10,Cc1c(CCC(=O)O)c(=O)oc2cc(OCc3ccc(Br)cc3)ccc12,-11.7% (inactive)
11,CC1CCN(c2ccc(S(=O)(=O)Nc3cc(C(=O)O)cc(C(=O)O)c3)cc2[N+](=O)[O-])CC1,-19.7% (inactive)
12,CC(=O)Nc1ccc(N2C(=O)CCC2=O)cc1C,-12.9% (inactive)
13,Cn1c(N)c(C(=O)COC(=O)c2ccc3ccccc3c2)c(=O)n(C)c1=O,-13.1% (inactive)
14,N/C(=N\OC(=O)N1c2ccccc2Sc2ccccc21)c1ccc(Br)cc1,-18.1% (inactive)
15,O=[N+]([O-])c1cc(S(=O)(=O)Nc2cccc(Cl)c2)ccc1N=Nc1c(O)[nH]c2ccccc12,-15.6% (inactive)
16,CCOC(=O)C1CCCN(C(=O)CN(c2ccc(OC)cc2)S(=O)(=O)c2c(C)noc2C)C1 (stereo not drawn),-13.4% (inactive)
17,C[n+]1ccc(C(=O)NCc2ccccc2)cc1,-18.9% (inactive)
18,CCOC(=O)C1=C(C)c2ccccc2OC1(C)C(=O)OCC (stereo not drawn),-21.7% (inactive)
19,O=C(CNC(=O)C(c1ccccc1)c1ccccc1)N/N=C\c1ccc2c(c1)OCO2,-8.18% (inactive)
20,CCC(=O)Nc1ccccc1N1CCN(S(C)(=O)=O)CC1,-13.4% (inactive)
21,C=Cc1ccc(C(=O)N2CCCC(CCC(=O)N3CCN(c4ccccn4)CC3)C2)cc1 (stereo not drawn),-12.3% (inactive)
22,CCc1ccc(NC(=O)CS(=O)CC(=O)NCCCc2ccccc2)cc1 (stereo not drawn),-6.8% (inactive)

row,Structure (SMILES),apparent inhibition (interference)
1,O=C(CCS(=O)(=O)c1ccc(Br)cc1)NCCc1ccc(Cl)cc1,-10.1% (inactive)
2,Cc1ccc(NC(=O)COc2ccc(/C=N\NC(=O)c3cccnc3)cc2)cc1C,-15.6% (inactive)
3,O=C(CCNC(=O)c1ccccc1)NN=Cc1ccc(Br)o1,-15.3% (inactive)
4,O=C(NN1C(=O)C2C3C=CC(O3)C2C1=O)c1ccccc1 (stereo not drawn),-7.63% (inactive)
5,COc1ccc(Cc2nnc(NC(=O)Cc3cccs3)s2)cc1,-7.35% (inactive)
6,CCCCSc1nnc(-c2ccc(C)cc2)o1,-17.8% (inactive)
7,CSc1ccc(/C=N/NC(=O)c2cccc(Cl)c2)cc1,-14.2% (inactive)
8,Cc1oc2c(C)c3oc(=O)c(CC(=O)N[C@@H](CC(C)C)C(=O)N[C@@H](Cc4ccccc4)C(=O)O)c(C)c3cc2c1C,-9.01% (inactive)
9,O=C(c1cc2c(s1)CCC2)N1CCN(c2ccccc2)CC1,-15.9% (inactive)
10,COc1ccc(S(=O)(=O)c2c[nH]c(=S)[nH]c2=O)cc1Cl,-5.98% (inactive)
11,COCCCn1c(Cc2csc(Nc3cccc(Cl)c3)n2)nnc1SCC(=O)OC1CCCCC1,-7.61% (inactive)
12,C=CC1C(OC2OC(CO)C(O)C(O)C2O)OC=C(C(=O)OC)C1CC1CC(=O)CC(CC(=O)CCc2ccc(O)cc2)O1 (stereo not drawn),-16.9% (inactive)
13,COC(=O)c1ccc(-c2c(-c3ccccc3)ncc3cc(OC)c(OC)cc23)cc1,-3.78% (inactive)
14,CCOc1ccc2nc(N(CCCN(C)C)C(=O)c3ccc(C(=O)c4ccccc4)cc3)sc2c1,-0.21% (inactive)
15,COc1cc(/C=C/C2=CC(C)(C)NC(=S)N2)cc(OC)c1OC,-12% (inactive)
16,COC(=O)CNC(=O)C(CCSC)NC(C)=O (stereo not drawn),-13.1% (inactive)
17,COc1cc(SC)ccc1C(=O)NNC(=O)C1COc2ccccc2O1 (stereo not drawn),-1.3% (inactive)
18,COC(=O)C[n+]1cccc2ccccc21,-9.28% (inactive)
19,CC1=NN(C(=O)CCc2ccccc2O)C(O)(C(F)(F)F)C1 (stereo not drawn),-14% (inactive)
20,Cc1c(Cl)cnc(NC(=O)COC(=O)c2ccc(S(=O)(=O)NCc3ccco3)cc2)c1Cl,-10.4% (inactive)
21,O=C(COc1ccc(-n2cnnn2)cc1)Nc1ccccc1Cl,-15.1% (inactive)
22,COc1ccc(N2CCN(C(=O)CSc3nc4cc(OC)c(OC)cc4cc3C#N)CC2)cc1,-7.08% (inactive)
